Source: PubChem BioAssay (NCATS)
Values joined by “and” are separate entries in the source; they are usually repeats but may differ in a detail not shown here. Equal values may be shown once. Inconclusive results are not listed. Entries that show only a call come without a potency. Active and inactive are the calls of the source. Unless noted, the call rests on the fitted dose curve; in most records, active means well fitted curve in the direction sought with a large enough effect; inconclusive means small, poorly fitted or top-dose-only effect, or another doubt; inactive means no such curve, though single readings can be large; an effect the other way counts as inactive or inconclusive.

Assays:
[1] = molecular target: Catechol O-methyltransferase (Homo sapiens) (UniProt P21964); test: Confirmatory Screen for Target Class Profiling of Small Molecule Inhibitors of Methyltransferases (AID 1745852; calls by dose curve; further: potency means the concentration at half of the fitted maximal effect); conditions: MTase-Glo luminescence, SAH detection, recombinant enzyme; measured here: COMT max response; stronger effect = lower value
Chain of Catechol O-methyltransferase (Homo sapiens) (P21964 whole entry, looked up): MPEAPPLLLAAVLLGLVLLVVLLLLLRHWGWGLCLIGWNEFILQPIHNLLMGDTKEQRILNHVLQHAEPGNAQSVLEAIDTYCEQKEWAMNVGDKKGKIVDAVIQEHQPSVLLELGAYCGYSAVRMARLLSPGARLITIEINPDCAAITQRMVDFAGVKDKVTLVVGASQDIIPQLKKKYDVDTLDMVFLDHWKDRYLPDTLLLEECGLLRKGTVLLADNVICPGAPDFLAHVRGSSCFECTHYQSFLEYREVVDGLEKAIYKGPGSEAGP

[2] = molecular target: Guanidinoacetate N-methyltransferase (Homo sapiens) (UniProt Q14353); test: as above; conditions: MTase-Glo luminescence, SAH detection, recombinant enzyme; activity change, negative = inhibition: at 57.3 µM (top of the series) unless noted
[3] = molecular target: Nicotinamide N-methyltransferase (Homo sapiens) (UniProt P40261); test: as above; conditions: MTase-Glo luminescence, SAH detection, recombinant enzyme; measured here: NNMT max response; stronger effect = lower value
Chain of Nicotinamide N-methyltransferase (Homo sapiens) (P40261 whole entry, looked up): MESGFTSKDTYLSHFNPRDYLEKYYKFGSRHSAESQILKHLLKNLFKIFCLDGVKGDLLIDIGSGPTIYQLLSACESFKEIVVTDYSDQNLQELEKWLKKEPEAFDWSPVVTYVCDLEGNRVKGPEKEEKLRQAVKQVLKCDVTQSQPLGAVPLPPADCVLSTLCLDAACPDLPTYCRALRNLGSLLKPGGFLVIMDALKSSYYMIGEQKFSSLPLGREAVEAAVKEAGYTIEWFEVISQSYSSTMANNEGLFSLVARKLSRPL

[4] = molecular target: Phenylethanolamine N-methyltransferase (Homo sapiens) (UniProt P11086); test: as above; conditions: MTase-Glo luminescence, SAH detection, recombinant enzyme; measured here: PNMT max response; stronger effect = lower value
Chain of Phenylethanolamine N-methyltransferase (Homo sapiens) (P11086 whole entry, looked up): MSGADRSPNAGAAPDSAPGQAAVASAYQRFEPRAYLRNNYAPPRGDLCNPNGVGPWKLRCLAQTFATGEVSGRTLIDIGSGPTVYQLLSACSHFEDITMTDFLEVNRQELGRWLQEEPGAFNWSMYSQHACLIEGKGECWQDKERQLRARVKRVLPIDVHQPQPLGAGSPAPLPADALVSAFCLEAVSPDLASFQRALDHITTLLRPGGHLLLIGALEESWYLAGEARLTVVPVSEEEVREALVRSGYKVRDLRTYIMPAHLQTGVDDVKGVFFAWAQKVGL

[5] = molecular target: Glutathione peroxidase 1 (Homo sapiens) (UniProt P07203); test: Primary qHTS Assay for Inhibitors of Recombinant Selenoprotein Glutathione Peroxidase 1 (GPX1) (AID 1845191); further: nearly all actives have a fitted effect of over 65% in size
Chain of Glutathione peroxidase 1 (Homo sapiens) (P07203 whole entry, looked up): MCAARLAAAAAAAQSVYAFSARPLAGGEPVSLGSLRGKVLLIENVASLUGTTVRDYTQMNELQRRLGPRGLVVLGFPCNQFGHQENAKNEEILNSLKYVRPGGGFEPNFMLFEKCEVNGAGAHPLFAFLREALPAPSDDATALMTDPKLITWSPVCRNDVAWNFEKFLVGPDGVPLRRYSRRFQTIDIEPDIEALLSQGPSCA
Outline: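 NADPH consumption tracked by fluorescence at 340/450 nm between t=0 and t=15 min, room temperature. Final mix: 10 nM GPX1, 100 nM glutathione reductase, 1 mM GSH, 0.5 mM NADPH, 0.5 mM cumene hydroperoxide, 0.01% BSA; 30 min compound–enzyme preincubation.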

[6] = molecular target: Phospholipid hydroperoxide glutathione peroxidase GPX4 (Homo sapiens) (UniProt P36969); test: Primary qHTS Assay for Inhibitors of Recombinant Selenoprotein Glutathione Peroxidase 4 (GPX4) (AID 1845192); further: nearly all actives have a fitted effect of over 65% in size; further: potency means the concentration at half of the fitted maximal effect
Chain of Phospholipid hydroperoxide glutathione peroxidase GPX4 (Homo sapiens) (P36969 whole entry, looked up): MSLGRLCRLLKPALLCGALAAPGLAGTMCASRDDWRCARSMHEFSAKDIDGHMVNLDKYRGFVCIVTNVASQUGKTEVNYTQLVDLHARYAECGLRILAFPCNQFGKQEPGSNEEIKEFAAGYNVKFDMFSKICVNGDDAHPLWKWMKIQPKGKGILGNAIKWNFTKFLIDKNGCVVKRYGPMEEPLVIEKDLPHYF
Outline: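 NADPH consumption followed by fluorescence at 340/450 nm, t=0 and after 15 min at room temperature. Reaction started with cumene hydroperoxide (0.5 mM final) after 30 min compound–GPX4 preincubation; final 200 nM GPX4, 100 nM GR, 1 mM GSH, 0.5 mM NADPH.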

[7] = molecular target: Luciferin 4-monooxygenase (Photinus pyralis) (UniProt P08659); test: Primary firefly luciferase (FLuc) qHTS assay for identification of artifact compounds. (AID 1845220); further: nearly all actives have a fitted effect of over 60% in size
Outline: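 FLuc 10 nM; luciferin 10 uM; ATP 10 uM; Tris-acetate pH 7.6, Mg-acetate 10 mM; 15 min RT preincubation; 5 min reaction; luminescence.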

[8] = Primary fluorescence-based thiol-reactive (MSTI) qHTS assay for identification of artifact compounds. (AID 1845221);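 further: thiol-reactive compounds lower the probe fluorescence signal; nearly all actives have a fitted effect of over 65% in size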
Outline: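 Reactivity toward the thiol probe MSTI (4 uM) is scored by fluorescence at Ex/Em 525/598 nm after 1 h at room temperature. Acetyl-MSTI and MSTI define the activity scale.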

[9] = test system: Nanoluciferase (engineered Oplophorus gracilirostris luciferase); test: Primary Nanoluciferase (NLuc) qHTS assay for identification of artifact compounds. (AID 1845222);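 further: NLuc secreted into diluted conditioned medium of S16 cells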
Outline: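 NLuc from S16 cell medium (1:55) plus test compounds, 15 min, room temperature. Luminescence after Nano-Glo (1:100) addition, 5 min.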

[10] = Primary redox qHTS assay for identification of artifact compounds. (AID 1845223)
Outline: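 Redox-cycling detection via DTT (250 uM final) oxidation coupled to Amplex Red (25 uM)/HRP (250 mU/mL) in HBSS. 15 min preincubation plus 30 min after DTT, room temperature. Ex/Em 525/598 nm; 4-parameter Hill fit against DMSO and 10 uM DA3003.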

[11] = NCATS anti-infectives library activity on HEK293 viability as a counter-qHTS vs the C. elegans viability qHTS (AID 1745854);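 further: HEK293 cells exposed to compounds for 24 hr before the viability read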
Outline: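 Counter-screen for cytotoxicity: HEK293, 24 hr, 37C, compounds up to 41.7 uM final (a dilution series, 1:5). Readout CellTiter-Glo luminescence, 10 min RT. Digitonin control, 83.3 uM final.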

[12] = Quantitative High-Throughput drug screen in 47 multiple myeloma cell lines against the NCATS MIPE library collection: FR4_PLB cell viability assay (AID 1918924; further: nearly all actives have a fitted effect of over 35% in size; further: potency means the concentration at half of the fitted maximal effect)
Outline: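 Myeloma cells (500 per well) were exposed to MIPE 4.0 compounds by pin transfer and incubated 48 hours at 37C, 5% CO2. Viability was read as ATP by CellTiter-Glo luminescence, normalised to DMSO (100%) and media-only (0%) wells.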

[13] = NCATS anti-infectives library activity on the primary C. elegans qHTS viability assay (AID 1745855; calls by dose curve)
Outline: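 GFP read-out by 488 nm laser cytometry at day 0, 3 and 7, gated on object perimeter, area and peak intensity, scored viability of PE254-GFP-FLuc worms exposed to compound in S medium with bacterial capsules at 21 °C.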

[14] = molecular target: Metallo-beta-lactamase type 2 (Klebsiella pneumoniae) (UniProt C7C422); test: qHTS to identify inhibitors of the New Delhi Metallo-beta-lactamase (NDM): assay validation screen against the NCATS LOPAC Collection (AID 1794843);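 further: nitrocefin turnover by NDM-1 measured as 485 nm absorbance at plateau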
Chain of Metallo-beta-lactamase type 2 (Klebsiella pneumoniae) (C7C422 whole entry, looked up): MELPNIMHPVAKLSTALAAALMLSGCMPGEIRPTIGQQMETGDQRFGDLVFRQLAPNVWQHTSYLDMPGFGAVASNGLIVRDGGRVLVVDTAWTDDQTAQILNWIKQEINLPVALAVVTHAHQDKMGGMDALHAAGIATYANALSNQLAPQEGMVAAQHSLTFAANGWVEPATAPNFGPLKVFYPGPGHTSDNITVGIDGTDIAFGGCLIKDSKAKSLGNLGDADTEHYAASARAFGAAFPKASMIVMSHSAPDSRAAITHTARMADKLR
Outline: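 NDM-1 at 2 nM final in 50 mM HEPES pH 7.0, 1 uM ZnSO4, 0.01% Tween20, preincubated with LOPAC compounds pinned in DMSO; 50 uM nitrocefin (stock) added. Hydrolysis read as absorbance at 485 nm in the plateau phase.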

Compound: CCCS(=O)(=O)Nc1ccc(F)c(C(=O)c2c[nH]c3ncc(-c4ccc(Cl)cc4)cc23)c1F
- activity [1]: -8.94%
- activity change, negative = inhibition [2]: -0.0685%
- activity [3]: -26%
- activity [4]: -12.4%
- Potency [5]: inactive
- Potency [6]: inactive
- Potency [7]: inactive
- Potency [8]: inactive
- outcome [9]: inactive
- outcome [10]: inactive

Compound: Cn1cnc2c(F)c(Nc3ccc(Br)cc3Cl)c(C(=O)NOCCO)cc21
- outcome [11]: inactive
- Potency [5]: inactive
- Potency [6]: inactive
- Potency [7]: inactive
- Potency [8]: inactive
- outcome [9]: inactive

Compound: Cc1cnc(NC(=O)C2=C(O)c3ccccc3S(=O)(=O)N2C)s1
- outcome [11]: inactive
- Potency [5]: inactive
- Potency [6]: inactive

Compound: Nc1nccc(-c2ccc3noc(-c4ccc(Cl)cc4)c3c2)n1
- activity [1]: -4.29%
- activity change, negative = inhibition [2]: 4.33%
- activity [3]: -9.7%
- activity [4]: -0.0134%
- Potency [5]: inactive

Compound: Nc1nc2c(ncn2COCCO)c(=O)[nH]1
- outcome [11]: inactive
- Potency [5]: inactive
- Potency [6]: inactive
- Potency [12]: inactive

Compound: CO[C@@H]1[C@H](N(C)C(=O)c2ccccc2)C[C@H]2O[C@]1(C)n1c3ccccc3c3c4c(c5c6ccccc6n2c5c31)C(=O)NC4
- Potency [13]: inactive
- Potency [5]: inactive
- Potency [12]: inactive

Compound: O=C1CCC(N2C(=O)c3ccccc3C2=O)C(=O)N1 (stereo unspecified)
- outcome [11]: inactive
- Potency [5]: inactive
- Potency [6]: inactive
- Potency [12]: inactive

Compound: NC[C@H](O)c1ccc(O)c(O)c1
- activity [1]: 45.4%
- activity change, negative = inhibition [2]: -4.17%
- activity [3]: 2.1%
- activity [4]: 21.8%
- outcome [14]: inactive
- Potency [5]: inactive
- Potency [6]: inactive

Compound: O=C(c1cc(Cc2n[nH]c(=O)c3ccccc23)ccc1F)N1CCN(C(=O)C2CC2)CC1
- outcome [11]: inactive
- Potency [5]: inactive
- Potency [6]: inactive
- Potency [7]: inactive
- Potency [8]: inactive
- outcome [9]: inactive
- outcome [10]: inactive
- Potency [12]: inactive

Compound: Oc1ccc(C2CNCCc3c2cc(O)c(O)c3Cl)cc1 (stereo unspecified)
- activity [1]: -77.1%
- Potency [2]: 27.3 µM (active)
- activity [3]: -15.5%
- activity [4]: -4.58%
- outcome [14]: inactive
- Potency [5]: inactive
- Potency [6]: inactive
- Potency [12]: inactive

Compound: CCCC(CCC)C(=O)O
- outcome [11]: inactive
- Potency [5]: inactive
- Potency [6]: inactive
- Potency [12]: inactive

Compound: CS(=O)(=O)c1cccc(CNc2nc(Nc3ccc4c(c3)CCC(=O)N4)ncc2C(F)(F)F)c1
- activity [1]: -9.69% and -3.27%
- activity change, negative = inhibition [2]: -3.15% and 1.66%
- activity [3]: -47.6% and -27.3%
- activity [4]: -7.63% and -9.92%
- Potency [5]: inactive
- Potency [6]: inactive
- Potency [7]: inactive
- Potency [8]: inactive
- outcome [9]: inactive

Compound: CNC(=O)c1ccc(N2C(=S)N(c3ccc(C#N)c(C(F)(F)F)c3)C(=O)C2(C)C)cc1F
- outcome [11]: inactive
- Potency [5]: inactive
- Potency [6]: inactive
- Potency [12]: inactive

Compound: Cc1[nH]c(=O)c(C#N)cc1-c1ccc2nccn2c1
- activity [1]: 4.51%
- activity change, negative = inhibition [2]: 5.86%
- activity [3]: -3.4%
- activity [4]: 4.35%
- Potency [5]: inactive
- Potency [6]: inactive
- Potency [12]: inactive

Compound: Cc1ccc(-n2nc(C(C)(C)C)cc2NC(=O)Nc2ccc(OCCN3CCOCC3)c3ccccc23)cc1
- Potency [5]: inactive
- Potency [6]: inactive

Compound: NCCCC(N)(C(=O)O)C(F)F (stereo unspecified)
- outcome [14]: inactive
- Potency [5]: inactive
- Potency [6]: inactive
- Potency [12]: 16.6 µM (active)

Compound: Cc1[nH]c(=O)c(C#N)cc1-c1ccncc1
- Potency [5]: inactive
- Potency [6]: inactive

Compound: C/C(=C\C(=O)Nc1ccccc1C(=O)O)c1ccc2ccccc2c1
- Potency [5]: inactive
- Potency [6]: 18 µM (active)

Compound: OCCC#Cc1nc(-c2ccc(F)cc2)c(-c2ccncc2)n1CCCc1ccccc1
- Potency [5]: inactive
- Potency [6]: inactive

Compound: CC(=O)NC(C)c1ccc(Oc2ccc(OC(C)C)cc2)cc1 (stereo unspecified)
- Potency [5]: inactive
- Potency [6]: inactive

Compound: CC(C)c1onc(-c2c(Cl)cccc2Cl)c1COc1ccc(/C=C/c2cccc(C(=O)O)c2)c(Cl)c1
- Potency [5]: inactive

Compound: CCOC(=O)N1CCC(=C2c3ccc(Cl)cc3CCc3cccnc32)CC1
- Potency [5]: inactive
- Potency [6]: inactive

Compound: NC(N)=NC(=O)c1nc(Cl)c(N)nc1N
- Potency [5]: inactive
- Potency [6]: inactive

Compound: COc1ccc(C2=N[C@H](c3ccc(Cl)cc3)[C@H](c3ccc(Cl)cc3)N2C(=O)N2CCNC(=O)C2)c(OC(C)C)c1
- Potency [5]: inactive
- Potency [6]: inactive

Compound: O=C1[C@H](Cc2ccc(O)cc2)N2C(=O)CCN(C(=O)NCc3ccccc3)[C@H]2CN1Cc1cccc2ccccc12
- Potency [5]: inactive
- Potency [6]: inactive

Compound: O=c1n(CCCN2CCN(c3cccc(Cl)c3)CC2)nc2ccccn12
- Potency [5]: inactive
- Potency [6]: inactive

Compound: Cc1ccc(NC(=O)c2cccc(C(C)(C)C#N)c2)cc1Nc1ccc2ncn(C)c(=O)c2c1
- Potency [5]: inactive
- Potency [6]: inactive

Compound: NCCc1ccc(O)c(O)c1
- Potency [5]: inactive
- Potency [6]: inactive

Compound: Clc1cccc(Cl)c1NC1=NCCN1
- outcome [14]: inactive
- Potency [5]: inactive
- Potency [6]: inactive

Compound: O=C(O)COCCN1CCN(C(c2ccccc2)c2ccc(Cl)cc2)CC1 (stereo unspecified)
- outcome [14]: inactive
- Potency [5]: inactive
- Potency [6]: inactive
- Potency [12]: inactive

Compound: CC(C)NCC(O)COc1ccc(COCCOC(C)C)cc1 (stereo unspecified)
- outcome [14]: inactive
- Potency [5]: inactive
- Potency [6]: inactive

Compound: COc1ccc(-c2c(-c3ccc(O)cc3O)n[nH]c2C)cc1
- Potency [5]: inactive

Compound: CN([C@@H](Cc1ccc(OS(=O)(=O)c2cccc3cnccc23)cc1)C(=O)N1CCN(c2ccccc2)CC1)S(=O)(=O)c1cccc2cnccc12
- Potency [5]: inactive
- Potency [6]: inactive

Compound: Nc1ccc(S(=O)(=O)Nc2ccnn2-c2ccccc2)cc1
- Potency [5]: inactive
- Potency [6]: inactive

Compound: C[C@]12CCC(=O)C=C1CC[C@@H]1[C@@H]2[C@@H](O)C[C@@]2(C)[C@H]1CC[C@]2(O)C(=O)CO
- Potency [5]: inactive
- Potency [6]: inactive

Compound: O=C(Nc1nc2ccccc2n1CCN1CCOCC1)c1cccc([N+](=O)[O-])c1
- outcome [14]: inactive
- Potency [5]: inactive
- Potency [6]: inactive

Compound: Nc1nc2ccc(OC(F)(F)F)cc2s1
- Potency [5]: inactive
- Potency [6]: inactive

Compound: CC(C)C[C@H](NC(=O)[C@@H](O)[C@H](N)Cc1ccccc1)C(=O)O
- outcome [14]: inactive
- Potency [5]: inactive
- Potency [6]: inactive

Compound: N[C@@H]1CONC1=O
- outcome [14]: inactive
- Potency [5]: inactive
- Potency [6]: inactive
- Potency [12]: inactive

Compound: CCC(=O)N[C@H]1CC[C@H](C(=O)N(C)c2ccc(-c3nc4ccccc4o3)cc2)C1
- Potency [5]: inactive
- Potency [6]: inactive

Compound: c1ccc(-c2nn3c(c2-c2ccnc4cc(OCCN5CCOCC5)ccc24)CCC3)nc1
- Potency [5]: inactive
- Potency [6]: inactive

Compound: Cc1cc(-c2ccc(CC(=O)Nc3ccc(-c4cccnc4)cc3)cc2)ccn1
- Potency [5]: inactive
- Potency [6]: inactive
